Measured values reported in PubChem BioAssay AID2205 (University of Pittsburgh Molecular Library Screening Center, 2009).
Out of some 200,000 compounds screened, about 1,600 (0.8%) were called active.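 How the source made its calls: active means plate Z-score above 3 for both tubulin-high and condensed-nucleus cell shares, with cell loss under 80%, at 10 µM; inactive means the rest, inconclusive results apart.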 Shown is part of a subset that was picked to be rich in actives.

test: microtubule stabilizers in HeLa cells, primary screen, imaging, high-content imaging (AID 2205); details: HeLa tubulin immunostaining HCS, 24 h, at 10 µM; % Hoechst-high responders: measured here: nuclear condensation Hoechst responders, stronger effect = higher value, share of cells brighter than vehicle mean+2SD; % tubulin-high responders: stronger effect = higher value, share of cells brighter than vehicle mean+2SD; toxicity: measured here: cytotoxicity by cell density;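 on % tubulin-high responders: anti alpha tubulin signal scored within the nucleus-defined area of each cell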;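 on toxicity: 0% = mean cell density of plate MIN control wells and 100% = no cells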

| SMILES | % Hoechst-high responders | % tubulin-high responders | toxicity |
| --- | --- | --- | --- |
| CNC(=S)N/N=C/c1cn(Cc2ccc(C)cc2)c2ccccc12 | 11.2% | 25.5% (active) | 51.6% |
| CC1CCc2c(sc3nc4n(c(=O)c23)CCS4)C1 (configuration not stated) | 1.5% | 1.55% (inactive) | 8.83% |
| CCC(C)NC(=O)/C=C/c1ccc(S(=O)(=O)NCc2ccco2)cc1 (configuration not stated) | 1.97% | 1.46% (inactive) | 3.99% |
| CCOC(=O)/C(=C\c1ccc([N+](=O)[O-])cc1)C(=O)c1cc(C(C)=O)c(Nc2ccccc2)s1 | 6.43% | 24.7% (active) | 66.1% |
| c1ccc(C2CNCc3c2ccc2ccccc32)cc1 (configuration not stated) | 32.1% | 14% (active) | 25.9% |
| Cc1ccc(-c2cc(=O)c3ccc(F)cc3[nH]2)cc1 | 14.3% | 22.4% (active) | 28.4% |
| Cc1cc(C)c2c3c(sc2n1)C(c1ccccc1)C(C#N)=C(N)O3 (configuration not stated) | 7.37% | 12.3% (inactive) | 9.16% |
| COc1ccc(C(=O)n2nc(-c3ccc(C)cc3)nc2N)cc1OC | 34.9% | 48.4% (active) | 31.5% |
| CCC(=O)/C(=C(/O)c1ccccc1)c1nc2ccccc2[nH]1 | 1.47% | 1.53% (inactive) | 1.79% |
| COC(=O)CNC(=O)c1ccccc1F | 1.58% | 0.975% (inactive) | 9.24% |
| COc1ccc2c(c1)C(c1cccs1)=NNC(c1cccnc1)=N2 | 1.1% | 2.37% (inactive) | 7.76% |
| O=C(/C=C/c1cccs1)NCc1cccnc1 | 2.05% | 2.55% (inactive) | 5.06% |
| COc1ccc(N2CCN(C(=O)CCSCc3ccccc3F)CC2)cc1 | 1.53% | 3.62% (inactive) | 4.73% |
| CCc1ccccc1NC(=O)Cc1cn(C)c2ccccc12 | 1.88% | 2.42% (inactive) | 1.32% |
| Cc1oc2cc([N+](=O)[O-])c(O)c([N+](=O)[O-])c2c1C(=O)c1ccc(Br)cc1 | 1.62% | 3.42% (inactive) | 6.71% |
| C=CCn1cc(C(=O)NCc2ccc(Cl)cc2)c(=O)c2cc(S(=O)(=O)N(CC)CC)ccc21 | 2.4% | 2.86% (inactive) | 5.36% |
| O=C(NNC(=S)NC(=O)c1cn(-c2ccccc2)nc1-c1ccccc1)c1ccncc1 | 2.91% | 5.93% (inactive) | 6.44% |
| O=C(CN1CCN(Cc2ccc(F)cc2Cl)C1=O)NCc1cccs1 | 1.49% | 1.68% (inactive) | 2.53% |
| COc1ccc(-n2nnnc2-c2nc3ccccc3s2)cc1 | 2.51% | 4.84% (inactive) | 1.66% |
| Cc1cccc(NC(=O)c2sc(-c3ccccc3)nc2-c2ccc([N+](=O)[O-])cc2)c1 | 5.34% | 2.13% (inactive) | 9.44% |
| O=C(Nc1ccn(Cc2ccc(F)cc2)n1)c1ccncc1 | 1.77% | 2.77% (inactive) | 3.59% |
| NS(=O)(=O)c1ccc(CCNC(=O)CCCn2c(SCC(=O)N3CCCC3)nc3ccsc3c2=O)cc1 | 2.7% | 1.43% (inactive) | 6.34% |
| Cc1ccc(S(=O)(=O)N(C)C2(C)CCS(=O)(=O)C2)cc1 (configuration not stated) | 1.21% | 1.1% (inactive) | 7.98% |
| COc1ccccc1-n1c(CNC(=O)c2ccccc2)nnc1SCC(=O)Nc1nnc(C)s1 | 1.91% | 2.83% (inactive) | 6.55% |
| COc1cccc(OC)c1C(=O)Nc1ccc(N2CCCCC2)cc1 | 2.3% | 2.03% (inactive) | 6.37% |

| SMILES | % Hoechst-high responders | % tubulin-high responders | toxicity |
| --- | --- | --- | --- |
| Cc1ccc(COc2ccc(/C=N/NC(=O)CN3CCCCC3)cc2)cc1 | 2.2% | 1.76% (inactive) | 4.99% |
| Cc1nn(-c2ccccc2)c(-n2cccc2)c1C(=O)O | 3.22% | 2.89% (inactive) | 10.5% |
| CCOc1cccc(/C=N/N2C(=O)CSC2=S)c1O | 1.52% | 5.1% (inactive) | 14.4% |
| Nc1ncc(-c2cc3ccccc3oc2=O)s1 | 2.39% | 5.77% (inactive) | 5% |
| Cc1ccc(S(=O)(=O)NC(=O)N2CCCC(C)(C)C2)cc1 | 0.922% | 1.38% (inactive) | 2.22% |
| O=C(CCN1C(=O)/C(=C/c2cccs2)SC1=S)NNC(=O)c1cccc(O)c1 | 1.28% | 1.78% (inactive) | 8.2% |
| CCOC(=O)CSC1=C(C#N)C(c2sccc2C)CC(=O)N1 (configuration not stated) | 46% | 25.8% (active) | 48.2% |
| O=C(CCNS(=O)(=O)c1ccc(Br)s1)NCc1ccccc1Cl | 1.95% | 0.853% (inactive) | 9.73% |
| Cc1ccc(-c2csc(SCC(=O)Nc3cc(C)on3)n2)cc1 | 0.903% | 2.28% (inactive) | 2.29% |
| COc1cc(/C=C(\C#N)c2nc3c(s2)CC(C)CC3)ccc1O (configuration not stated) | 2.11% | 1.86% (inactive) | 0.488% |
| COc1ccc(C(=O)CSc2nnc(COc3ccccc3)n2Cc2ccco2)cc1 | 8.33% | 11.9% (inactive) | 4.55% |
| CCCc1nc2c(c(=O)c3ccccc3n2C)c(=O)n1C1CCCCCC1 | 3.07% | 3.44% (inactive) | 9.47% |
| Cc1cc(C)c(C#N)c(SCC(=O)Nc2ccccc2)n1 | 2.87% | 3.04% (inactive) | 8.63% |
| O=c1ccc2cc(S(=O)(=O)N3CCN(c4ccccc4)CC3)ccc2o1 | 1.39% | 0.945% (inactive) | 5.98% |
| CCCCOc1ccc(NC(=O)[C@@H]2CCCN2C(=O)C2CCN(S(=O)(=O)c3ccc(C)cc3)CC2)cc1 | 12% | 23.9% (active) | 63.4% |
| Cc1nccn1CCCNC(=O)CC1C(=O)NCCN1Cc1ccc(Cl)c(F)c1 (configuration not stated) | 2.31% | 2.68% (inactive) | 1.05% |
| Cc1cccc(CSc2nnc(NC(=O)CSc3nnc(C)s3)s2)c1 | 1.18% | 2.97% (inactive) | 12.2% |
| Cn1c2ccccc2c(=O)c2c(=O)n(Cc3ccco3)c(COc3ccccc3)nc21 | 17% | 15.2% (active) | 19.6% |
| Cc1noc(C)c1S(=O)(=O)Nc1ccc(C(=O)N2CCN(c3ccc(F)cc3)CC2)cc1 | 2.09% | 1.32% (inactive) | 5.68% |
| O=C(c1snnc1-c1ccccc1)N1CCOCC1 | 2.21% | 5.38% (inactive) | 8.24% |
| CCCCc1cc2c(s1)CCCC/C2=N/O | 1.99% | 5.07% (inactive) | 0.0044% |
| CCOc1ccc(C2C(C(=O)NC)=C(C)Nc3nc4ccccc4n32)cc1OC (configuration not stated) | 1.52% | 3.35% (inactive) | 7.37% |
| C=C(C)COc1ccc(-c2n[nH]c(C)c2-c2ccccc2OC)c(O)c1 | 4.86% | 6.2% (inactive) | 5.28% |
| COc1ccc(OC)c(Nc2nc(-c3ccc(O)c(O)c3)cs2)c1 | 33.9% | 34% (active) | 37% |
